Assay outcomes as filed in PubChem.
S1P1 ag: activates the human S1P1 receptor. activation, % at 4.5 µM. S1P1 agonist cell-based reporter assay. 16,000 compounds, 1.5% hits. P21453; in the data active means activation above about 80%
TLR4-MyD88 inh: TLR4-MyD88 interaction inhibition. O00206. Cell-based TLR4-MyD88 binding inhibition assay. inhibition, % at 10 µM. 16,000 compounds, 0.06% hits; in the data active means inhibition above about 45%
rat GALR2 ag: activates the rat galanin receptor 2; AID 833; 16,000 compounds, 0.5% hits; cell-based GALR2 agonist screen; activation, % at 10 µM; O08726; in the data active means activation above about 15%
NOTCH agonist: NOTCH pathway agonism; NOTCH signaling luciferase reporter cells, luminescence; 15,000 compounds, 0.4% hits; activation, % at 2.5 µM; AID 434982; in the data active means activation above about 2.2%
Numbers without * were called inactive. Rows were chosen to be rich in hits. Some 2.4% of all compounds tested hit in one or more screens of this group.

SMILES | S1P1 ag | TLR4-MyD88 inh | rat GALR2 ag | NOTCH agonist
CNCC(O)c1ccc([N+](=O)[O-])cc1 (configuration not stated) | -8.3 | -3.0 | -6.6 | -0.9
c1ccc(-n2cc(-c3nc(N4CC4)nc(N4CC4)n3)c3ccccc32)cc1 | -2.1 | -2.9 | -6.2 | -0.6
Nc1c([N+](=O)[O-])cncc1[N+](=O)[O-] | 111.5* | 6.3 | -3.8 | -0.3
Cc1c([N+](=O)[O-])cc2c(c1[N+](=O)[O-])C(C)(C)CC2(C)C | 101.9* | 2.5 | -11.0 | 0.1
COc1cc2c(cc1OC)[C@@H]1C(=O)c3ccc4c(c3O[C@@H]1CO2)C[C@H](C(C)C)O4 | 110.1* | -11.4 | -10.6 | -0.4
Cc1ccc(S(=O)(=O)N2CCCCC2c2cccnc2)cc1 (configuration not stated) | 4.5 | 0.7 | -5.0 | -0.7
